Source: PubChem BioAssay (NCATS)
Values without a mark were called inactive. Inconclusive results are not listed. The source made the active and inactive calls. Unless noted, calls come from the whole dose curve; as a rule, active = well fitted curve in the direction sought with a large enough effect; inconclusive = small, poorly fitted or top-dose-only effect, or another doubt; inactive = no such curve, though single readings can be large; an effect the other way counts as inactive or inconclusive.

Columns and labels:
[1] = target: Lysosomal acid glucosylceramidase (Homo sapiens) (UniProt P04062); experiment: Glucocerebrosidase-p2 (AID 348; in the data active = potency below about 10 µM; note: potency is the fitted concentration of half-maximal effect); settings: purified GBA, blue fluorogenic substrate, 40 min
Method in brief: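 Normal human glucocerebrosidase (0.2 nM) with blue fluorogenic substrate (80 uM final) in citrate/phosphate pH 5.9 with 10mM sodium taurocholate, 0.01% tween-20; 40 min RT, NaOH/glycine stop; fluorescence Ex 365/Em 440; AC50 from a titration from 0.6 nM upwards.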

[2] = AP1 Signaling Pathway (AID 357; active = well fitted curve in either direction with a large enough effect, not every such curve was filed as active; note: % is set by controls: 0 for no effect and ±100 for the full control effect); settings: ME-180 AP-1-bla reporter, EGF-induced, beta-lactamase ratio, 5 h; at 7.69 µM (top of the series) unless noted
Method in brief: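 ME-180 cells with beta-lactamase reporter under AP-1 response element, stimulated with EC50 EGF; compounds tested in titration series, 5 h at 37 °C. CCF4 substrate added 2.5 h at room temperature; 460/530 nm emission ratio gave %activity and AC50.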

[3] = target: Cytochrome P450 1A2 (Homo sapiens) (UniProt P05177); experiment: p450-cyp1a2 (AID 410; calls by dose curve; note: potency is the fitted concentration of half-maximal effect); settings: recombinant CYP1A2, luciferin-ME demethylation, luminescence; series mostly up to 57 µM
Method in brief: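 O-Demethylation of luciferin 6' methyl ether by human CYP1A2 is monitored as luciferase luminescence. Substrate sits at Km (100uM); enzyme is 20nM. Values are scaled to 57 uM furafylline as maximal inhibition.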

[4] = NFAT Signaling Pathway (AID 444; active = well fitted curve in either direction with a large enough effect, not every such curve was filed as active;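 note: carbachol stimulus at about its EC50 of 1 µM final; % is set by controls: 0 for no effect and ±100 for the full control effect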); settings: Jurkat NFAT-bla M1, carbachol, beta-lactamase ratio, 5 h; at 7.69 µM (top of the series) unless noted
Method in brief: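 Jurkat cells with NFAT-driven β-lactamase reporter and co-expressed M1 receptor, stimulated with carbachol (final 1 uM, ~EC50), compound titration, 5 h at 37 °C. CCF4 loaded 1 h at RT; 460/530 nm ratio gave %activity and AC50.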

[5] = Stat Signaling Pathway (AID 446; active = well fitted curve in either direction with a large enough effect, not every such curve was filed as active;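 note: ME-180 cervical cancer cells given 40 pM IL-6 alongside compound; SIE-controlled beta-lactamase reporter measured as 460/530 nm FRET emission ratio; % is set by controls: 0 for no effect and ±100 for the full control effect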); settings: ME-180 SIE beta-lactamase reporter, IL-6 stimulated, 5 h; at 7.69 µM (top of the series) unless noted
Method in brief: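 FRET read-out (405 nm excitation, 460/530 nm emission) of a beta-lactamase reporter under a STAT-inducible element in ME-180 cervical carcinoma cells. Cells with compound receive 40 pM IL-6 for 5 h. Values are normalised to AC90 stimulation and AC90 JAK-inhibitor controls.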

[6] = target: Glucocorticoid receptor (Homo sapiens) (UniProt P04150); experiment: GR-GFP Redistribution (AID 450;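 active = compounds whose dose series gives a full or clear partial fitted curve of increased nuclear translocation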; note: potency is the fitted concentration of half-maximal effect); settings: U2OS GR-GFP nuclear translocation, laser cytometry, 2 h
[7] = target: Glucocorticoid receptor (Homo sapiens) (UniProt P04150); experiment: GR-EFC Redistribution (AID 451; calls by dose curve; note: potency is the fitted concentration of half-maximal effect); settings: CHO-K1 GR-EFC translocation, beta-gal luminescence, 2 h
Method in brief: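 CHO-K1 cells expressing nuclear EA and GR-ED fragments of b-gal; compounds titrated up to 46 uM final, 2 h at 37 C. GR nuclear translocation read as complemented b-gal luminescence after 1 h RT detection.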

[8] = target: Mitogen-activated protein kinase 10 (Mus musculus) (UniProt Q61831); experiment: JNK3 AlphaScreen Assay (AID 530; active = well fitted curve in either direction with a large enough effect, not every such curve was filed as active;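 note: kinase came from lysate of stimulated human HepG2 cells; signal reports phosphorylation of biotinylated GST-cJun 1-79 at Ser73 with 10 µM ATP; % is set by controls: 0 for no effect and ±100 for the full control effect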); settings: JNK3 lysate, c-Jun phosphorylation; series mostly up to 57.1 µM
Method in brief: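 Activity was read by AlphaScreen after JNK3-containing HepG2 lysate (cytokine pre-activated) phosphorylated biotinylated GST-cJun with 10 uM ATP at room temperature. Phospho-Ser73 cJun antibody with Protein-A acceptor beads provided detection.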

[9] = target: Cytochrome P450 3A4 (Homo sapiens) (UniProt P08684); experiment: qHTS Assay for Activators of Cytochrome P450 3A4 (AID 885); settings: recombinant CYP3A4, Luciferin-PPXE luminescence, 60 min; series mostly up to 57.1 µM; note: nearly all actives have a fitted effect of over 65% in size
Method in brief: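 Luminescent readout of luciferin formed from 25 uM Luciferin-PPXE (KM level) by 20 nM CYP3A4 in 200 mM KPO4, with 60 min NADPH-driven reaction at room temperature after 10 min compound exposure. Ketoconazole (57 uM) defined 100% inhibition.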

[10] = target: Dual specificity protein kinase CLK4 (Homo sapiens) (UniProt Q9HAZ1); experiment: qHTS Assay for Inhibitors of CDC-like Kinase 4 (Kinase-Glo Assay) (AID 1770); settings: recombinant Clk4, Kinase-Glo ATP depletion luminescence; series mostly up to 66.7 µM; note: nearly all actives have a fitted effect of over 65% in size; note: potency is the fitted concentration of half-maximal effect
Method in brief: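 Inhibition was judged from remaining ATP, measured by Ultra-Glo luciferase bioluminescence after Clk4 (25 nM) had acted on RS peptide at 1 uM ATP for 4.5 hours, room temperature.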

[11] = target: Dual specificity protein kinase CLK4 (Homo sapiens) (UniProt Q9HAZ1); experiment: qHTS Assay for Inhibitors of CDC-like Kinase 4 (ADP-Glo Assay) (AID 1771); settings: recombinant CLK4, ADP-Glo luminescence; series mostly up to 80 µM; note: nearly all actives have a fitted effect of over 70% in size; note: potency is the fitted concentration of half-maximal effect
Method in brief: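 Compounds are pin-transferred onto substrate mix (100 uM RS peptide, 1 uM ATP), then 25 nM Clk4 is added. After 1 hr at room temperature, ADP-Glo reagent runs 45 min, detection reagent 30 min, then luminescence is read.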

[12] = target: Dual specificity protein kinase CLK4 (Homo sapiens) (UniProt Q9HAZ1); experiment: qHTS Assay for Inhibitors of CDC-like Kinase 4 (ADP-FP Assay) (AID 1795); settings: Transcreener ADP fluorescence polarization; series mostly up to 50 µM; note: nearly all actives have a fitted effect of over 60% in size; note: potency is the fitted concentration of half-maximal effect
Method in brief: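 Inhibition of ADP formation by 6.25 nM Clk4 is measured using 1 uM ATP and 100 uM RS repeat peptide over one hour. Produced ADP displaces a fluorescent tracer from antibody, lowering polarization.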

[13] = target: Ubiquitin carboxyl-terminal hydrolase 1 (Homo sapiens) (UniProt O94782); experiment: Inhibitors of USP1/UAF1: Pilot qHTS (AID 504865); settings: purified USP1/UAF1, Ub-rhodamine cleavage fluorescence; series mostly up to 54.9 µM;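 note: rhodamine fluorescence freed from ubiquitin-rhodamine substrate followed over time; top concentration of the series differs between compounds; % is set by controls: 0 for no effect and ±100 for the full control effect; nearly all actives have a fitted effect of over 35% in size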
Method in brief: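 Kinetic fluorescence assay: 1nM USP1/UAF1, 15 min compound preincubation, then 150nM Ub-Rho; 480/540 nm.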

[14] = Primary qHTS for small molecule stabilizers of the endoplasmic reticulum resident proteome: Secreted ER Calcium Modulated Protein (SERCaMP) assay (AID 1508630); settings: SH-SY5Y GLuc-SERCaMP (Gaussia luciferase released on ER calcium loss) secretion, thapsigargin, luminescence; series mostly up to 38.4 µM; note: % is set by controls: 0 for no effect and ±100 for the full control effect
Method in brief: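 The SH-SY5Y reporter protocol was run at 3 concentrations up to 38.3 uM (primary) or 11 concentrations (follow-up): 16 h compound, 100 nM thapsigargin for 4 h, then extracellular luciferase luminescence.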

[15] = target: 3',5'-cyclic-AMP phosphodiesterase 4B (Homo sapiens) (UniProt Q07343); experiment: qHTS Assay for Inhibitors of PDE-IV (AID 607; active = well fitted activation curve with a large enough effect in the main read-out, with a control signal flat, not every such curve was filed as active; note: % of control where 0% means no effect); settings: HEK293 ACTOne CNG channel cells, membrane potential fluorescence; series mostly up to 22.9 µM
Method in brief: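 Cell-based read-out of cAMP via a modified cyclic nucleotide-gated channel and membrane potential dye (535/590 nm) in HEK293 cells expressing PDE4 endogenously. Compounds tested up to 22.9 uM final; 100 uM RO 20-1724 reference.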

[16] = target: Cytochrome P450 2D6 (Homo sapiens) (UniProt P10635); experiment: qHTS Assay for Inhibitors and Substrates of Cytochrome P450 2D6 (AID 891); settings: recombinant CYP2D6, luciferin-ME EGE luminescence; series mostly up to 57.1 µM; note: potency is the fitted concentration of half-maximal effect; nearly all actives have a fitted effect of over 60% in size
Method in brief: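 Luminescent read-out of luciferin formed by 5 nM human CYP2D6 demethylating 30 uM Luciferin-ME EGE (Km level) over 60 min at room temperature after NADPH regeneration addition. Data normalized to full inhibition by 1.43 uM quinidine.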

[17] = target: Cytochrome P450 3A4 (Homo sapiens) (UniProt P08684); experiment: qHTS Assay for Inhibitors and Substrates of Cytochrome P450 3A4 (AID 884); settings: recombinant CYP3A4, Luciferin-PPXE luminescence; series mostly up to 57.1 µM; note: potency is the fitted concentration of half-maximal effect; nearly all actives have a fitted effect of over 50% in size
Method in brief: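 Luminescent readout of luciferin produced by CYP3A4 (20 nM) dealkylation of Luciferin-PPXE, 25 uM (its KM). NADPH-driven reaction ran 60 min at RT after 10 min compound preincubation; data scaled to 57 uM ketoconazole as 100% inhibition.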

[18] = qHTS Assay for Identification of Small Molecule Agonists for Hypoxia Response Element Signaling Pathway (AID 914; active = well fitted activation curve with a large enough effect in the signal ratio, with a control signal flat, not every such curve was filed as active; the % refers to the signal ratio; note: % of control where 0% means no effect); settings: ME-180 (cervical carcinoma) HRE-bla reporter, beta-lactamase ratio, CoCl2, 17 h; activation: stronger effect = higher value
Method in brief: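 qHTS titration; ME-180 HRE-bla cells; EC50 CoCl2 co-treatment, 17 h at 37 degrees Celsius; CCF4 dye, ex 405nm, em 460nm and 530nm; %Activity from ratio; AC50.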

Sequence of Cytochrome P450 3A4 (Homo sapiens) (P08684 whole entry, looked up): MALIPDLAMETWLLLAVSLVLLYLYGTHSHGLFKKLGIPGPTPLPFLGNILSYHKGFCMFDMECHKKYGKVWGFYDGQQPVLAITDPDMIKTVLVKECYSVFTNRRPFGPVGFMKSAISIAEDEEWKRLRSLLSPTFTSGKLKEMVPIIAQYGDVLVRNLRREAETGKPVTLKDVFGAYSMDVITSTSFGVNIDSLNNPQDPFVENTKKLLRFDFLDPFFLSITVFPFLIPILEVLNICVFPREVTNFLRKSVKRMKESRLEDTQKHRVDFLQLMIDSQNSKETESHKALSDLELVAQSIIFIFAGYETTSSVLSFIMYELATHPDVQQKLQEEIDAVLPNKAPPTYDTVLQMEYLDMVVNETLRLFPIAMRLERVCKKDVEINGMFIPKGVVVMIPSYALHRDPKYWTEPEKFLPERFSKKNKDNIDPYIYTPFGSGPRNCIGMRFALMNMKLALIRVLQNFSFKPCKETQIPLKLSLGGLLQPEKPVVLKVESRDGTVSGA
Sequence of Ubiquitin carboxyl-terminal hydrolase 1 (Homo sapiens) (O94782 whole entry, looked up): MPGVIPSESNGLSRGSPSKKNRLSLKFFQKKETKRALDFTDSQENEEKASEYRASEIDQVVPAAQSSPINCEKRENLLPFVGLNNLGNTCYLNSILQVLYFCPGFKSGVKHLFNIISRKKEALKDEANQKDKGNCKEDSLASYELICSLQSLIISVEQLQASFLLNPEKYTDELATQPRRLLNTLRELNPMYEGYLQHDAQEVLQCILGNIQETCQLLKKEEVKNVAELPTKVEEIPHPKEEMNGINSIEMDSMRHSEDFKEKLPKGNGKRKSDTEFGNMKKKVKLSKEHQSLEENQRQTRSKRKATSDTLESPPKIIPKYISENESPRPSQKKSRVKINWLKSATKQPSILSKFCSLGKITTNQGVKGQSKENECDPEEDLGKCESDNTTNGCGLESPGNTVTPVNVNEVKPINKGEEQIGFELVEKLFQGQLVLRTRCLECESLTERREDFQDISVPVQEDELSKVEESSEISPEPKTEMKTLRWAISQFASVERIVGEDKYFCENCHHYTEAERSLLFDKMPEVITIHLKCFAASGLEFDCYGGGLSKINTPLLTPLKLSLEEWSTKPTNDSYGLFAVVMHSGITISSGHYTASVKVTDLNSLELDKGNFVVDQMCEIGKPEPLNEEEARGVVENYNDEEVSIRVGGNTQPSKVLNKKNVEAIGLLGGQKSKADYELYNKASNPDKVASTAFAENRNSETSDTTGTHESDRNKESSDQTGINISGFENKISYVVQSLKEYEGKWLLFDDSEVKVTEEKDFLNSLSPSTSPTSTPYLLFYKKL
Sequence of Glucocorticoid receptor (Homo sapiens) (P04150 whole entry, looked up, the tested form may be a part): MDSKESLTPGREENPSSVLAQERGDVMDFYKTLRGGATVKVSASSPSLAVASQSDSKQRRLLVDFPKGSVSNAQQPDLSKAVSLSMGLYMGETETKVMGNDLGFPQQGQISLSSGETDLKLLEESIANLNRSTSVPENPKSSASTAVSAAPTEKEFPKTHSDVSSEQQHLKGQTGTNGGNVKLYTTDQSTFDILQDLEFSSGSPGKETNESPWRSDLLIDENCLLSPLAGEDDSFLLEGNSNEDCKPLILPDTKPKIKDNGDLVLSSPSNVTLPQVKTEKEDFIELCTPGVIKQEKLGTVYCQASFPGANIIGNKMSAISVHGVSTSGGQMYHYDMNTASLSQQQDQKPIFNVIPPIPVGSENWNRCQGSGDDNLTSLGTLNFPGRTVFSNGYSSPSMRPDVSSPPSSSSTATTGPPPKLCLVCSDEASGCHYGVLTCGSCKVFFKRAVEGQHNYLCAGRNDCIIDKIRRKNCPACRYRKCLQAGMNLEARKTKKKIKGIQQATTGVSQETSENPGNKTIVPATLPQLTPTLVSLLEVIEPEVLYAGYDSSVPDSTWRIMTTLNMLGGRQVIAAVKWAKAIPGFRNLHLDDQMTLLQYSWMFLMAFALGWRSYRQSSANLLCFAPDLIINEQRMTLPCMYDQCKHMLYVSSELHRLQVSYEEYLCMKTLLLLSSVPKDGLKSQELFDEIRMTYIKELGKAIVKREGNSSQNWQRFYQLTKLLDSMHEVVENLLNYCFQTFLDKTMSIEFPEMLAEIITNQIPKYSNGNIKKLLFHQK
Sequence of Lysosomal acid glucosylceramidase (Homo sapiens) (P04062 whole entry, looked up): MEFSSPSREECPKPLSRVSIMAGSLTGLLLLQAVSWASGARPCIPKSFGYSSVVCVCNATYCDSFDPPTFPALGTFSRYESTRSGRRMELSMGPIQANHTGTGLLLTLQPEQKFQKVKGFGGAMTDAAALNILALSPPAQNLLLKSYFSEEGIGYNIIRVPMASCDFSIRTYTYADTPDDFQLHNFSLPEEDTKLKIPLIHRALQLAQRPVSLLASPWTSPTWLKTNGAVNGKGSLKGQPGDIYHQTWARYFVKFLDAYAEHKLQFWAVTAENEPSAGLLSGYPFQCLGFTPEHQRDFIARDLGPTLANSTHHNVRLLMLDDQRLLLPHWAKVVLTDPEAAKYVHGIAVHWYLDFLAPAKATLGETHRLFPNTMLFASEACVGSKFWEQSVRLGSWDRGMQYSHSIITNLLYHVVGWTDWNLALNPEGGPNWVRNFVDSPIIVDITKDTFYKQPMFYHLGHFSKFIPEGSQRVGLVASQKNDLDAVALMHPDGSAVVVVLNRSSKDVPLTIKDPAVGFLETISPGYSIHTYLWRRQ
Sequence of 3',5'-cyclic-AMP phosphodiesterase 4B (Homo sapiens) (Q07343 whole entry, looked up): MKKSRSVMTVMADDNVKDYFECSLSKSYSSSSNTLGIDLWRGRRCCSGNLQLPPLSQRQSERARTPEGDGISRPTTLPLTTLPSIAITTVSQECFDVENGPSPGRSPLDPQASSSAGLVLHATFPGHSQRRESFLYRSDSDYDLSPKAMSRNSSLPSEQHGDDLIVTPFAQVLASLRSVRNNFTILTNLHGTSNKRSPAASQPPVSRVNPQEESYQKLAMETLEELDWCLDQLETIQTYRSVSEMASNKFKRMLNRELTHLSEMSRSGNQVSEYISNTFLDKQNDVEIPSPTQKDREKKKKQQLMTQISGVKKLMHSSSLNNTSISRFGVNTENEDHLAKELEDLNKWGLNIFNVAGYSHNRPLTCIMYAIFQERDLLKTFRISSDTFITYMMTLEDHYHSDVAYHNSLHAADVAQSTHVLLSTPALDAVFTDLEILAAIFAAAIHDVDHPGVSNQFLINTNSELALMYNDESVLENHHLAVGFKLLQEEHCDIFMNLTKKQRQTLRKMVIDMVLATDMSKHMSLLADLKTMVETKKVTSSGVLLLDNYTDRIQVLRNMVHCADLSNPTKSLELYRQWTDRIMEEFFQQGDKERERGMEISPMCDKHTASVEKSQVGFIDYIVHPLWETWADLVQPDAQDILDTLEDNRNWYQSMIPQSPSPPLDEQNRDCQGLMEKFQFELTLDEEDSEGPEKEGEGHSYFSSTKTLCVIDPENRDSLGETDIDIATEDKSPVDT
Sequence of Dual specificity protein kinase CLK4 (Homo sapiens) (Q9HAZ1 whole entry, looked up): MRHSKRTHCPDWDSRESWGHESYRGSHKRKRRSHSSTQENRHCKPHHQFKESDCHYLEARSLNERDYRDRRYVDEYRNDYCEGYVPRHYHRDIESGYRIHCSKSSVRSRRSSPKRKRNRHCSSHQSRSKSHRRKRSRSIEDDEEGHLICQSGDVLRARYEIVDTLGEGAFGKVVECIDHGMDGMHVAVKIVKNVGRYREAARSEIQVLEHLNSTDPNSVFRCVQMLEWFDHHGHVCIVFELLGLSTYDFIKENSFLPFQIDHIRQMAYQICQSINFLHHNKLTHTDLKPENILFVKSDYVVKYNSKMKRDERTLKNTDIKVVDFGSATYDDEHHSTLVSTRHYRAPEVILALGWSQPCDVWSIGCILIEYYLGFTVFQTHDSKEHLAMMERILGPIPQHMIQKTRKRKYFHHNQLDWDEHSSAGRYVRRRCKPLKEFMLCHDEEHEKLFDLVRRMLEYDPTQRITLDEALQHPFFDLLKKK
Sequence of Cytochrome P450 1A2 (Homo sapiens) (P05177 whole entry, looked up): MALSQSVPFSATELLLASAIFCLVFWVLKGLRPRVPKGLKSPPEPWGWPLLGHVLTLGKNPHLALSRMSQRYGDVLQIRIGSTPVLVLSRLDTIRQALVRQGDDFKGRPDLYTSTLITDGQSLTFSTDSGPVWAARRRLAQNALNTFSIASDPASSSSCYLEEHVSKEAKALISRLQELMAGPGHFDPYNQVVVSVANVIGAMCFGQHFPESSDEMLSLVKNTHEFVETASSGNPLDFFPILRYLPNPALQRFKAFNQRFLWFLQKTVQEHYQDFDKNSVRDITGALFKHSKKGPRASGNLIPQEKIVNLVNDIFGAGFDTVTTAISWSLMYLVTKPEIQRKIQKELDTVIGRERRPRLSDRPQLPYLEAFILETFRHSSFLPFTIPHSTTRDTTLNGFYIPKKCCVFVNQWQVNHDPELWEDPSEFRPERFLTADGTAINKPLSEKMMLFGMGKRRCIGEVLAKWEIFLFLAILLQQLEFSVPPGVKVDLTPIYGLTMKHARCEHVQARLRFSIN
Sequence of Cytochrome P450 2D6 (Homo sapiens) (P10635 whole entry, looked up): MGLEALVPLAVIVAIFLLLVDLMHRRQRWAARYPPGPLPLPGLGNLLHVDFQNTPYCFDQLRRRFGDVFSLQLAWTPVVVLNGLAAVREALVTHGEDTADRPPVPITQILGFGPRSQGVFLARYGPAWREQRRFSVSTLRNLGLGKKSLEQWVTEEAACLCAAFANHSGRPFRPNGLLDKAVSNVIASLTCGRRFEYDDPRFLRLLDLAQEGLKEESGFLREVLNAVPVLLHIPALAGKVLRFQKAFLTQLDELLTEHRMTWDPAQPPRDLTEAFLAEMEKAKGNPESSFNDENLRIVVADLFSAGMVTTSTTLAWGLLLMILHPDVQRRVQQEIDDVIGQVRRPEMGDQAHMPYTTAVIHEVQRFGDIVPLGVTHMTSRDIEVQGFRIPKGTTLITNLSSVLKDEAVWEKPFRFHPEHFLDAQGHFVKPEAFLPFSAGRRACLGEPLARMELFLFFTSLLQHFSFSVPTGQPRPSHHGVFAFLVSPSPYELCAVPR

| SMILES | Potency [1] [µM] | activity change, negative = inhibition [2] [%] | Potency [3] | activity change, negative = inhibition [4] [%] | activity, negative = inhibition [5] [%] | Potency [6] [µM] | Potency [7] [µM] | Potency [8] | Potency [9] | Potency [10] | Potency [11] | Potency [12] | Potency [13] | outcome [14] | Potency [15] | Potency [16] | Potency [17] | activation [18] [%] |
| --- | --- | --- | --- | --- | --- | --- | --- | --- | --- | --- | --- | --- | --- | --- | --- | --- | --- | --- |
| c1nc(NC2CC2)c2cc(-c3ccoc3)ccc2n1 | > 11.4 | -18 | 0.794 µM (active) | 6.95 | -16.7 | > 46 | > 46 | inactive | inactive | 0.794 µM (active) | 0.708 µM (active) | 0.178 µM (active) | inactive | inactive | – | – | – | – |
| CN1CCN(c2ncncc2-c2cccnc2)CC1 | > 11.4 | 2.82 | 25.1 µM (active) | -6.42 | -20.2 | > 46 | > 46 | inactive | inactive | inactive | inactive | inactive | inactive | inactive | inactive | – | – | – |
| O=c1c(-c2cccc(Cl)c2)nc2cncnc2n1C1CC1 | > 11.4 | -20.9 | 0.631 µM (active) | -7.65 | -4.14 | > 9.22 | > 46 | inactive | inactive | inactive | inactive | inactive | inactive | inactive | inactive | – | – | – |
| CN(C)c1ncc2nc(-c3cccc(C#N)c3)c(=O)n(C[C@H]3CCCO3)c2n1 | > 11.4 | -22.3 | 3.16 µM (active) | – | 1.32 | > 9.22 | > 46 | inactive | – | inactive | inactive | inactive | inactive | inactive | inactive | – | – | – |
| CN(C)c1ncc2nc(-c3ccccc3)c(=O)n(CCC#N)c2n1 | > 11.4 | -4.57 | 1.58 µM (active) | – | – | > 9.22 | > 46 | – | – | inactive | inactive | inactive | inactive | inactive | – | – | – | – |
| CCNc1ncc2nc(-c3cn(C)c4ccccc34)c(=O)n(CCC#N)c2n1 | > 11.4 | -22.2 | 5.01 µM (active) | -4.28 | -12.7 | – | > 46 | inactive | inactive | inactive | inactive | inactive | inactive | inactive | – | 3.98 µM (active) | – | – |
| COc1ccccc1-c1cncnc1N(C)Cc1ccco1 | > 11.4 | -9.6 | 15.8 µM (active) | – | 17 | > 46 | > 46 | – | inactive | inactive | inactive | inactive | inactive | inactive | inactive | – | 1.26 µM (active) | -12.2 |
